# Measured values as given in PubChem BioAssay AID1259245 (Vanderbilt High Throughput Screening Facility, 2017).
# Out of some 40,000 compounds screened, about 1,400 (3.5%) were called active.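 The calls were made as follows: active = any of four per-well response measures lying three or more SD from its plate-wide compound average, in either direction; inactive = the rest, inconclusive results apart.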 The sample as a whole holds a higher share of actives than the screen did.
# Biological target: Voltage-dependent calcium channel gamma-2 subunit (Mus musculus) + Glutamate receptor 2 (Rattus norvegicus) (UniProt O88602+P19491)
# Experiment: modulators of GluA2-stargazin AMPA receptor complexes, primary screen, cell-based, membrane potential dye (AID 1259245)
# Conditions: HEK293 GluA2+stargazin, membrane potential dye (FDSS), glutamate EC50, at 30 µM, hits were called plate by plate, in both directions; compound max-min signal: compound-alone response (agonism); glutamate slope, % of max: measured here: glutamate response slope, % max
# Chain of Voltage-dependent calcium channel gamma-2 subunit (Mus musculus) + Glutamate receptor 2 (Rattus norvegicus) (O88602 whole entry, looked up): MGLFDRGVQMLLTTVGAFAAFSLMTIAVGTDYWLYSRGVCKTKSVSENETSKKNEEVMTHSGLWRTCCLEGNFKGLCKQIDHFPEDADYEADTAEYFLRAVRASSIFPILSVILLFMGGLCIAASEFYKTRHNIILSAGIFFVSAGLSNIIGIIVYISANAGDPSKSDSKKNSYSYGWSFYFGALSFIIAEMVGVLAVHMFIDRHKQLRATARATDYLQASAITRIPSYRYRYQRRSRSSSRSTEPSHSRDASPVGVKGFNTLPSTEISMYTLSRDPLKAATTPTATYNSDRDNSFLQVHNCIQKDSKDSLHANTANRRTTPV
# Chain of Voltage-dependent calcium channel gamma-2 subunit (Mus musculus) + Glutamate receptor 2 (Rattus norvegicus) (P19491 whole entry, looked up): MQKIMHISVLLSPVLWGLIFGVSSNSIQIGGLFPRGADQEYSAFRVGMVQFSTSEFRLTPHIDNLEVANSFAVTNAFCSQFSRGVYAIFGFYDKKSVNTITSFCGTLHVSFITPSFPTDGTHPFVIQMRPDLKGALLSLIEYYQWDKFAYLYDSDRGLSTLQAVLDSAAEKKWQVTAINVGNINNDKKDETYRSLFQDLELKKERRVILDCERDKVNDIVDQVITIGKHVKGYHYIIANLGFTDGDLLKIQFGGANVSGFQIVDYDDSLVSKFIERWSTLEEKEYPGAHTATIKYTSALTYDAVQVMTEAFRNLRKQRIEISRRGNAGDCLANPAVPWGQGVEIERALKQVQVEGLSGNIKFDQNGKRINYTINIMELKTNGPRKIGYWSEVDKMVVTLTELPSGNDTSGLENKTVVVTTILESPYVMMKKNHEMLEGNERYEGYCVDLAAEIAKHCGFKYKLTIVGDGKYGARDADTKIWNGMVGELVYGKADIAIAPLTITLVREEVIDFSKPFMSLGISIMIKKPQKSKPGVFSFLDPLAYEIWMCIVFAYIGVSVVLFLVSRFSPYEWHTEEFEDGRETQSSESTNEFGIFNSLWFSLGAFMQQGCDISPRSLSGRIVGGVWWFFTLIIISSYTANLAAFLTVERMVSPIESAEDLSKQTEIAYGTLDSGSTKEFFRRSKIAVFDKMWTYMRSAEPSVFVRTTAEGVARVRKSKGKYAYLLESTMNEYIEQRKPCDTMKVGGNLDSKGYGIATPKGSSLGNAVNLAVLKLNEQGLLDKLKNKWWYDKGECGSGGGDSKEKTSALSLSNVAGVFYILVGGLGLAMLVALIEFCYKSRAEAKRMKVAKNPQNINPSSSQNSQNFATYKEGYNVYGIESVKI
SMILES,compound max-min signal,"glutamate response, % of max","glutamate slope, % of max [%]"
COc1ccc(S(=O)(=O)NCC(c2ccsc2)N2CCCCCC2)cc1F (centres undefined),0.168,17.6% (active),30.2
Cc1cc(C)cc(-n2c(SCC#N)nc3cc(C(=O)NC4CCCC4)ccc3c2=O)c1,0.127,50.2% (inactive),72.1
Cc1cc(C)c2c(n1)nn1c(-n3ccnc3)cc(C)nc21,0.202,43.8% (inactive),65.7
Cc1ccc(N2CCN(C(=O)COc3nccc(C)n3)CC2)nn1,0.0842,38.9% (inactive),61.3
CCCNC(=O)Cn1c(=O)c2c(N3CCN(C(=O)c4ccco4)CC3)c(C)cnc2n(C)c1=O,0.127,48.2% (inactive),70
O=C(NCc1ccc2c(c1)OCO2)c1ccc(=O)[nH]n1,0.05,25.6% (inactive),54.3
Cc1ccc(NC(=O)c2ccc(S(=O)(=O)N3CCCC3)cc2)c(C(=O)c2ccccc2)c1,0.117,44% (inactive),65.3
COc1ccc(/C=C2\Oc3c(ccc4c3CN(c3ccc(F)cc3)CO4)C2=O)c(OC)c1OC,0.103,23.7% (inactive),51.7
CCN1CC(c2nc3ccccc3n2Cc2ccc(Cl)c(Cl)c2)CC1=O (centres undefined),0.144,41.2% (inactive),66.5
CCN(CC)C(=O)C(=O)c1cn(CC(=O)N2CCOCC2)c2ccccc12,0.0509,31.2% (inactive),53.3
Cc1ccccc1CN1C(=O)C2(c3ccccc31)N(c1ccc(F)c(F)c1)C(=O)CS2(=O)=O (centres undefined),0.109,63.6% (inactive),74.8
Cn1cccc1C(O)CNC(=O)C1(c2ccccc2)CCOCC1 (centres undefined),0.0879,49.3% (inactive),62.9
COc1ccc(S(=O)(=O)Nc2ccc(N3CCCCS3(=O)=O)cc2)cc1F,0.0701,25.7% (inactive),44.9
Cc1ccc([N+](=O)[O-])cc1NC(=O)C(=O)NCC(c1cccs1)N(C)C (centres undefined),0.155,57.6% (inactive),83.7
O=C(COc1ccc(Cl)cc1)NCCOc1ccc2nnc(-c3cccc(F)c3)n2n1,0.0351,38.7% (inactive),69.7
O=S(=O)(CCCOc1ccc(F)cc1)NCCCc1ccccc1,0.118,50.6% (inactive),66.1
O=C(Nc1ccc2c(c1)OCO2)c1ccc(S(=O)(=O)N2CCCCCC2)cc1,0.123,36.1% (inactive),60.4
CCOc1ccc(C(=O)Nc2sc3c(c2-c2nc4ccccc4s2)CCN(C)C3)cc1,0.114,34.3% (inactive),50.1
COCC(=O)Nn1cnc2c(cnn2C(C)(C)C)c1=O,0.121,-2.09% (active),5.77
O=C(NCc1ccc(Cl)cc1)C(=O)NCc1c(F)cccc1F,0.122,54.4% (inactive),66.8
COC(=O)c1cc(OC)c(OC)cc1NC(=O)c1cc(C)oc1C,0.112,34.9% (inactive),55.7
COc1cc2nc(NC(=O)c3cc(C)no3)sc2cc1OC,0.204,26.9% (inactive),48.6
Cc1ccccc1C(=O)Nn1cnc2c(cnn2C(C)(C)C)c1=O,0.0501,31.3% (inactive),53.1
O=C(c1ccc(Cl)c(N2C(=O)CCS2(=O)=O)c1)N1CCc2ccccc2C1,0.0843,26.4% (inactive),47.6
COC(=O)c1ccsc1NC(=O)CC1Sc2ccccc2NC1=O (centres undefined),0.0707,30.1% (inactive),49.8

SMILES,compound max-min signal,"glutamate response, % of max","glutamate slope, % of max [%]"
O=C(NCCCn1ccnc1)C(=O)Nc1c2c(nn1-c1ccc(Cl)cc1)CSC2,0.0348,37.9% (inactive),64.4
Cn1nc(NC(=O)c2ccc3c(c2)OCO3)c2c1NC(=O)CC2c1cccs1 (centres undefined),0.101,34.8% (inactive),53.9
CC1CCN(CC(O)COc2ccc(C(=O)c3ccccc3)cc2)CC1 (centres undefined),0.0506,53.3% (inactive),82.1
Cc1ccc(C(=O)Nc2ccc(SCC(=O)NCc3ccc4c(c3)OCO4)nn2)cc1,0.0549,27.8% (inactive),49.8
CCOCCn1c(=NC(=O)c2cc(C)no2)sc2cc(OC)c(OC)cc21,0.187,27.5% (active),50.7
O=c1ccc2cc(S(=O)(=O)Nc3cc(Cl)ccc3O)ccc2o1,0.209,16.4% (active),35.5
CCCC(CCC)C(=O)Nc1cc(C)nn1-c1nc2c(cnn2-c2cccc(Cl)c2)c(=O)[nH]1,0.134,34% (inactive),47.5
Cc1cnc2c(c1SCC(=O)O)c(=O)n(C)c(=O)n2C,0.0266,30.3% (inactive),58
CN1C(=O)Cc2cc(NC(=O)NC(c3ccccc3)c3ccccc3)ccc21,0.121,41.8% (inactive),60.5
COc1ccc(SCCC(=O)N2CCN(c3nc4ccc(F)cc4s3)CC2)cc1,0.0995,50.5% (inactive),60.6
CCOC(=O)CNC(=O)C(=O)c1c(C)[nH]c2ccccc12,0.14,51.3% (inactive),67.4
COCC(C)(O)CNC(=O)c1cc(C)oc1C (centres undefined),0.0874,39.3% (inactive),66.3
COc1ccc2c(c1)c(/C=C1\Oc3cc(O)cc(C)c3C1=O)cn2C,0.239,23.6% (active),43.9
Cc1nc2ccccc2c(=O)n1-c1cccc(NC(=O)CCC2CCCCC2)c1,0.0678,11% (inactive),28.2
O=S(=O)(c1ccc2c(c1)CCCC2)N1CCN(c2ccc3nncn3n2)CC1,0.0592,23.2% (inactive),46.1
O=C(Nc1ccc(S(=O)(=O)Nc2nccs2)cc1)c1csc(-c2cnccn2)n1,0.274,48.2% (active),85.9
Cc1cc(C)c2c(n1)sc1c(=O)n(CC(=O)Nc3ccc(F)cc3F)cnc12,0.126,45.2% (inactive),70.3
O=C(NCCn1ncc2c(N3CCOCC3)ncnc21)c1ccc2c(c1)OCO2,0.0657,28.9% (inactive),49.6
O=C(c1ccc(Cl)s1)N1CCC(c2ccsc2)CC1,0.0754,43.8% (inactive),57
O=S(=O)(c1ccc(C2CCCCC2)cc1)N1CCC(Cc2ccccc2)CC1,0.0564,25.6% (inactive),44.4
Cn1nnc2c(N3CCN(C(=O)c4cc5ccccc5o4)CC3)ncnc21,0.0567,24.9% (inactive),41.7
CN(C)S(=O)(=O)c1ccc(C(=O)Nc2ccc3c(c2)N(C(=O)c2ccco2)CC3)cc1,0.176,45.9% (inactive),62.8
Cc1ccc(NC(=O)CSC2=NC(C)(C)N=C2c2ccccc2)c(C)c1,0.112,41.7% (inactive),61.7
COc1ccccc1CCNC(=O)C(=O)Nc1cc([N+](=O)[O-])ccc1C,0.125,47.7% (inactive),62.3
COCCCn1c(C(=O)Nc2cccnc2)cc2c(=O)n(C)c(=O)n(C)c21,0.306,24.6% (active),44.9

SMILES,compound max-min signal,"glutamate response, % of max","glutamate slope, % of max [%]"
Cc1cccc(Nc2ccc(N3CCN(S(=O)(=O)c4cccs4)CC3)nn2)n1,0.445,13.5% (active),21.9
CCCCN1CC(c2nc3ccccc3n2Cc2cc(C)ccc2C)CC1=O (centres undefined),0.12,83.9% (active),94.4
O=S(=O)(c1cccs1)N1CCC(c2ccsc2)CC1,0.115,35.3% (inactive),65.4
COc1ccc(S(=O)(=O)NCC(O)c2cccn2C)c(C)c1 (centres undefined),0.107,43.5% (inactive),60.7
Cc1ccc2cc(CNc3ccccc3)c(=O)n(CC(=O)Nc3ccccc3C)c2c1,0.0993,29.6% (inactive),44.3
Cc1cc(C)c(NC(=O)CN2CCN(c3nccn3-c3ccccc3F)CC2)c(C)c1,0.0429,8.38% (inactive),22.6
COc1ccc(Cl)c2sc(N(CCCN3CCOCC3)C(=O)c3ccno3)nc12,0.17,19.9% (active),29.3
Cc1cc(NC(=O)c2ccc3c(c2)OCO3)n(-c2nc3c(cnn3-c3cccc(Cl)c3)c(=O)[nH]2)n1,0.15,27.3% (active),36
COc1ccc(C(CNC(=O)c2ccccc2Cl)N2CCOCC2)cc1 (centres undefined),0.07,35.7% (active),45.9
COc1ccc(OC)c2sc(N(CCN3CCOCC3)C(=O)c3cccs3)nc12,0.221,45.8% (inactive),65.3
O=C(Nc1ccc(N2CCCS2(=O)=O)cc1)c1ccc([N+](=O)[O-])cc1,0.0338,28.1% (inactive),51.8
Cc1cccc(C(=O)Nc2cccc(N3CCCC3=O)c2)c1,0.114,45.7% (inactive),67.6
COc1cccc(CNC(=O)CSc2ccc(NC(=O)c3cccc(F)c3)nn2)c1,0.0911,24.2% (inactive),47.4
O=S(=O)(NCC1(c2cccs2)CC1)c1ccc(OC(F)(F)F)cc1,0.153,0.436% (active),9.92
Cc1cccc(Cn2c(=O)c3c(nc4n(-c5ccccc5O)c(C)c(C)n34)n(C)c2=O)c1,0.11,3.33% (active),16.2
CC(=O)c1sc(NC(=O)C2CCCN(S(C)(=O)=O)C2)nc1-c1ccccc1 (centres undefined),0.126,21.7% (inactive),40.2
CSc1ccc(CC(=O)Nc2nc(-c3nc4ccccc4s3)cs2)cc1,0.102,33% (inactive),57.3
COc1ccc(-n2nnc3c(N4CCN(C(=O)C(C)Oc5ccccc5)CC4)ncnc32)cc1 (centres undefined),0.0918,83.4% (active),124
COc1ccc(CN(CC(=O)N(C)c2ccccc2)S(=O)(=O)c2cccnc2)cc1,0.128,30.9% (inactive),52.8
COC(=O)c1ccc2c(=O)n(Cc3ccc(C(=O)N4CCCCCC4)cc3)c(=S)[nH]c2c1,0.108,50.5% (inactive),81
CC(=O)NCCn1ncc2c(N3CCN(c4ccccc4)CC3)ncnc21,0.109,30% (inactive),56.7
COc1cccc(-n2nnc3c(N4CCN(C(=O)c5c(OC)cccc5OC)CC4)ncnc32)c1,0.0804,29.1% (inactive),53.7
O=S(=O)(NCC(O)c1ccsc1)c1cccs1 (centres undefined),0.105,47.4% (inactive),63.3
